According to the supplement of paper PMC10981050:
“And” between values parts separate entries of the source, which are not always exact repeats. Equal entries are not always repeated. Structures can show the parent of a compound that is named as a salt.

Tests used:
Test in all cases: cell viability relative to vehicle control; higher = less cytotoxic
Details in all cases: 10 µM
K562 = tested on: K562
How it was run: (§1)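 Screening covered the Selleck bioactive, kinase and epigenetic probe libraries, less identity-inconsistent compounds, on CRISPR-edited mutant clones and isogenic wild-type clones of four leukaemia lines. Cells, at 2000 per well in 50 µL medium, received a single 10 µM acoustically dispensed dose. After 48 h the supernatant was removed and CellTiter-Glo luminescence was read. Viability was analysed in Genedata Screener as percent of the on-plate vehicle control.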

MARIMO = tested on: MARIMO
How it was run: as §1

MOLM14 = tested on: MOLM14
How it was run: as §1

OCI-AML2 = tested on: OCI-AML2
How it was run: as §1

Compound | cell viability (K562; SRSF2 genotype: SRSF2 P95H/wt) | cell viability (K562; SRSF2 genotype: SRSF2 wt/wt) | cell viability (MARIMO; SRSF2 genotype: SRSF2 P95H/wt) | cell viability (MARIMO; SRSF2 genotype: SRSF2 wt/wt) | cell viability (MOLM14; SRSF2 genotype: SRSF2 P95H/wt) | cell viability (MOLM14; SRSF2 genotype: SRSF2 wt/wt) | cell viability (OCI-AML2; SRSF2 genotype: P95H/wt) | cell viability (OCI-AML2; SRSF2 genotype: wt/wt)
O=c1[nH]cnc2[nH]ncc12 [Allopurinol Sodium (Aloprim)] | 90.9% and 86.7% | 90.5% | 89.1% | 93.1% | 86.6% | 91% | 90.6% | 95.1%
NC(=O)c1cccc2[nH]c(-c3ccc(C4CCCN4)cc3F)nc12 (stereo not drawn) | 94.1% and 89.6% | 80.1% | 72.9% | 80.5% | 47.7% | 33% | 47.9% | 54.3%
Clc1ccc(C(c2ccccc2Cl)C(Cl)Cl)cc1 (stereo not drawn) [Mitotane] | 91.2% and 89.1% | 87.6% | 83% | 106% | 90.8% | 84.8% | 93.7% | 107%
COC(=O)C1=C(C)NC(C)=C(C(=O)OC2CCCN(Cc3ccccc3)C2)C1c1cccc([N+](=O)[O-])c1 (stereo not drawn) [Benidipine hydrochloride] | 77.9% and 79.1% | 71.8% | 76.6% | 84.7% | 86.3% | 79.2% | 81.5% | 85.9%
CC(C)c1noc(N2CCC(COc3ccc(-c4ccc(S(C)(=O)=O)cc4)nc3)CC2)n1 | 59.8% and 77.2% | 70.5% | 70% | 34.1% | 90.4% | 95.7% | 28.4% | 36.8%
CC(C)N(CCC(=O)c1ccc2ccccc2c1)Cc1ccccc1 | 12.2% and 12.8% | 13.9% | 0.57% | 0.67% | 0.58% | 0.45% | 0.38% | 0.4%
C[C@H](NCc1ccc(OCc2cccc(F)c2)cc1)C(N)=O [Safinamide] | 101% and 109% | 107% | 103% | 105% | 98.7% | 106% | 104% | 106%
COc1cc2ncnc(Nc3ccc(F)c(Cl)c3)c2cc1O | 92.5% and 95.6% | 102% | 102% | 101% | 81.9% | 101% | 90.2% | 94%
CCN(CC)c1ccc2cc(C(=O)O)c(=O)oc2c1 [7-(Diethylamino)coumarin-3-carboxylic acid] | 112% and 101% | 105% | 95.4% | 108% | 98% | 110% | 100% | 103%
CCCN[C@H]1CCc2nc(N)sc2C1 [Pramipexole dihydrochloride monohydrate] | 102% and 83.9% | 83% | 78.1% | 85.2% | 66.5% | 74.9% | 88.2% | 78.2%
CCCN1CCCC[C@H]1C(=O)Nc1c(C)cccc1C [Ropivacaine HCl] | 91% and 94.8% | 94.2% | 99.7% | 89% | 95% | 95.4% | 98% | 95.6%
O=C(O)c1cccnc1Nc1cccc(C(F)(F)F)c1 [Niflumic acid] | 97.2% and 100% | 94.6% | 94.1% | 97.8% | 93.8% | 98.5% | 101% | 104%
OC[C@H]1O[C@@H](O[C@@H]2OC=C[C@H]3[C@H](O)[C@@H]4O[C@]4(CO)[C@@H]23)[C@H](O)[C@@H](O)[C@@H]1O [Catalpol] | 106% and 108% | 104% | 103% | 115% | 99.9% | 105% | 96.7% | 106%
C=C1CC[C@H]2O[C@]2(C)CC[C@@H]2[C@@H]1CC2(C)C [Caryophyllene oxide] | 100% and 97% | 105% | 102% | 105% | 103% | 107% | 112% | 98%
CC(=O)OCOC(=O)CN(CC(=O)OCOC(C)=O)c1ccccc1OCCOc1ccccc1N(CC(=O)OCOC(C)=O)CC(=O)OCOC(C)=O | 18.9% and 10.1% | 6.38% | 1.03% | 0.7% | 0.2% | 0.25% | 2.33% | 4.73%
CC(C)(C#N)c1ccc(N2C(=O)OCc3cnc4ccc(-c5cnc6ccccc6c5)cc4c32)cc1 | 78.7% and 82.1% | 85.8% | 83% | 92.5% | 66% | 80.2% | 74.5% | 75.7%
O=C(Nc1cc(C(F)(F)F)cc(C(F)(F)F)c1)c1cc(Cl)ccc1O | 5.29% and 8.22% | 5.97% | 19% | 18.3% | 10.3% | 8.64% | 2.4% | 8.72%
COC(=O)c1ccc2c(C(=Nc3ccc(N(C)C(=O)CN4CCN(C)CC4)cc3)c3ccccc3)c(O)[nH]c2c1 [Nintedanib (BIBF 1120)] | 1.02% and 0.94% | 2.25% | 39% | 34.4% | 2.6% | 4.94% | 0.94% | 5.1%
COc1ccc2cc(-c3nc(-c4ccc([S+](C)[O-])cc4)[nH]c3-c3ccncc3)ccc2c1 (stereo not drawn) [Tie2 kinase inhibitor] | 79% and 60.2% | 93.8% | 88.6% | 95.9% | 101% | 94.6% | 78.5% | 84.3%
CC(=O)OCCc1ccc(O)c(O)c1 [Hydroxytyrosol Acetate] | 93.5% and 95.4% | 104% | 85.5% | 98.6% | 95.7% | 103% | 108% | 110%
COc1ccc(-c2nc(N3CCOCC3)c3sc(CN(C)c4ncc(C(=O)NO)cn4)cc3n2)cn1 | 1.16% and 7.95% | 2.68% | 1.32% | 2.78% | 0.39% | 0.45% | 0.79% | 1.17%
